# PubChem BioAssay (Tox21)
# Results filed as inconclusive are left out. A call without a number means that no potency is given here. Unmarked numbers belong to inactive results. Active and inactive are the calls of the source. Unless noted, calls follow the shape of the dose curve; as a rule, active = well fitted curve in the direction sought with a large enough effect in the repeat runs; inconclusive = weak or mixed curves; inactive = no such curve, though single readings can be large; an effect the other way counts as inactive or inconclusive.
# Columns and labels:
# [1] = qHTS assay to identify small molecule antagonists of the thyroid receptor (TR) signaling pathway - cell viability counter screen (AID 743064); also: nearly all actives have a fitted effect of over 50% in size; also: potency is read from the fitted curve at half-maximal effect
# Method in brief: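 GH3.TRE-Luc cells, 4 h pre-plating; cpd + T3 1 nM final; 37 °C 23.5 h; CellTiter-Fluor 30 min; fluorescence read.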
# [2] = qHTS assay to identify small molecule antagonists of the thyroid receptor (TR) signaling pathway (AID 743065); also: nearly all actives have a fitted effect of over 55% in size; also: potency is read from the fitted curve at half-maximal effect
# Method in brief: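 GH3.TRE-Luc rat pituitary cells (two TREs driving luciferase) were dosed with compound, then stimulated with 1 nM T3 (final) for 23.5 h at 37 C. ONE-Glo luminescence was the read-out, with CellTiter-Fluor fluorescence as the cytotoxicity counter-screen.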
# [3] = tested on: thyroid hormone receptor (rat, GH3 cells); assay: qHTS assay to identify small molecule agonists of the thyroid receptor (TR) signaling pathway (AID 743066; calls by dose curve)
# [4] = qHTS assay to identify small molecule antagonists of the estrogen receptor alpha (ER-alpha) signaling pathway using the BG1 cell line - cell viability counter screen (AID 743081);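 also: compound given together with 17beta-estradiol as the ER stimulus; series mostly up to about 70 µM; nearly all actives have a fitted effect of over 45% in size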
# [5] = qHTS assay to identify small molecule that activate the aryl hydrocarbon receptor (AhR) signaling pathway - cell viability counter screen (AID 743086); also: nearly all actives have a fitted effect of over 45% in size; also: potency is read from the fitted curve at half-maximal effect
# Method in brief: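 HepG2-AhR-luc (HG2L7.5c1) cells, 4000/well, treated 24 h at 37 C with compound; viability measured as CellTiter-Fluor fluorescence after 30 min in the same wells as the luciferase read.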
# [6] = qHTS assay for small molecule agonists of the antioxidant response element (ARE) signaling pathway (AID 743202; active = well fitted activation curve with a large enough effect in the signal ratio in the repeat runs, not every such curve was filed as active; the % refers to the signal ratio)
# Method in brief: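 HepG2 ARE-bla cells; 16 h treatment at 37 C; FRET-based beta-lactamase fluorescence read after 2 h substrate incubation at room temperature.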
# [7] = qHTS assay for small molecule activators of the heat shock response signaling pathway - cell viability counter screen (AID 743209); also: nearly all actives have a fitted effect of over 50% in size
# Method in brief: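 Compounds dissolved in DMSO were added to overnight-plated HSE-bla HeLa cells and left 5 h at 37 C. Cell viability was quantified by luminescence using CellTiter-Glo.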
# [8] = qHTS assay for small molecule activators of the heat shock response signaling pathway (AID 743210; active = well fitted activation curve with a large enough effect in the signal ratio in the repeat runs, with a control signal flat, not every such curve was filed as active; the % refers to the signal ratio;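 also: HeLa cells with beta-lactamase reporter driven by heat shock elements; series mostly up to about 63 µM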)
# Method in brief: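 Following overnight attachment, HSE-bla HeLa cells received test compounds for 5 h at 37 C; beta-lactamase activity was then detected via FRET substrate fluorescence.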
# [9] = biological target: Estrogen receptor (Homo sapiens) (UniProt P03372); assay: qHTS assay to identify small molecule antagonists of the estrogen receptor alpha (ER-alpha) signaling pathway (AID 743069; active = well fitted curve in the direction sought with a large enough effect in the signal ratio in the repeat runs, not every such curve was filed as active; the % refers to the signal ratio)
# Method in brief: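 In this cell-based reporter format, GripTite HEK293 cells harbouring ER-alpha-UAS-bla were grown overnight with 2% charcoal-stripped FBS, dosed with DMSO-dissolved compounds, then challenged with 17beta-estradiol. After 18 hr at 37C, beta-lactamase activity was detected by FRET fluorescence.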
# [10] = qHTS assay to identify small molecule antagonists of the estrogen receptor alpha (ER-alpha) signaling pathway - cell viability counter screen (AID 743074; calls by dose curve; also: nearly all actives have a fitted effect of over 45% in size)
# [11] = biological target: Estrogen receptor (Homo sapiens) (UniProt P03372); assay: qHTS assay to identify small molecule agonists of the estrogen receptor alpha (ER-alpha) signaling pathway (AID 743075; calls by dose curve)
# [12] = biological target: Estrogen receptor (Homo sapiens) (UniProt P03372); assay: qHTS assay to identify small molecule agonists of the estrogen receptor alpha (ER-alpha) signaling pathway using the BG1 cell line (AID 743079); also: nearly all actives have a fitted effect of over 20% in size; also: potency is read from the fitted curve at half-maximal effect
# [13] = qHTS assay to identify small molecule antagonists of the estrogen receptor alpha (ER-alpha) signaling pathway using the BG1 cell line (AID 743080; calls by dose curve;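 also: BG1 cells stimulated with 17beta-estradiol alongside compound; series mostly up to about 70 µM; nearly all actives have a fitted effect of over 25% in size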)
# Method in brief: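 After 5 days in phenol-red-free 10% charcoal-stripped FBS medium, BG1-Luc-4E2 cells were seeded, left 24 h at 37 C, co-treated with compounds and 17beta-estradiol for 21.5 h, then assayed for viability and luciferase.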
# Aromatase (Homo sapiens) = Aromatase (Homo sapiens) (UniProt P11511); assay: qHTS assay to identify aromatase inhibitors (AID 743083); also: nearly all actives have a fitted effect of over 55% in size; also: potency is read from the fitted curve at half-maximal effect
# [14] = qHTS assay to identify aromatase inhibitors - cell viability counter screen (AID 743084);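 also: cells stimulated with testosterone during compound exposure; nearly all actives have a fitted effect of over 55% in size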; also: potency is read from the fitted curve at half-maximal effect
# [15] = biological target: Aryl hydrocarbon receptor (Homo sapiens) (UniProt P35869); assay: qHTS assay to identify small molecule that activate the aryl hydrocarbon receptor (AhR) signaling pathway (AID 743085); also: nearly all actives have a fitted effect of over 15% in size; also: potency is read from the fitted curve at half-maximal effect;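 as to activation: HG2L7.5c1 human HepG2 liver cells with stably integrated DRE-driven firefly reporter; series mostly up to about 70 µM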
# Method in brief: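 Luminescence read-out: ONE-Glo reagent, 30 min at room temperature, in HG2L7.5c1 HepG2 reporter cells treated 24 h at 37C. Viability was measured beforehand by CellTiter-Fluor fluorescence after 30 min at 37C.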
# [16] = biological target: Peroxisome proliferator-activated receptor gamma (Homo sapiens) (UniProt P37231); assay: qHTS assay to identify small molecule agonists of the peroxisome proliferator-activated receptor gamma (PPARg) signaling pathway (AID 743094; active = well fitted activation curve with a large enough effect in the signal ratio in the repeat runs, not every such curve was filed as active; the % refers to the signal ratio)
# Method in brief: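 Agonism was assessed in a beta-lactamase reporter system, HEK293H cells with a stably integrated UAS-bla construct under PPARg control; the 17 h treatment at 37C preceded a 1 h room-temperature FRET substrate read.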
# [17] = biological target: Peroxisome proliferator-activated receptor gamma (Homo sapiens) (UniProt P37231); assay: qHTS assay to identify small molecule antagonists of the peroxisome proliferator-activated receptor gamma (PPARg) signaling pathway (AID 743191; calls by dose curve; also: series mostly up to about 63 µM; nearly all actives have a fitted effect of over 30% in size)
# Method in brief: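 GeneBLAzer PPARg UAS-bla HEK293H cells, 5 h post-plating, exposed to compounds 17 h at 37C. LiveBLAzer B/G FRET substrate added for 1 h at room temperature; beta-lactamase reporter read by fluorescence intensity.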
# [18] = qHTS assay to identify small molecule antagonists of the peroxisome proliferator-activated receptor gamma (PPARg) signaling pathway - cell viability counter screen (AID 743194); also: nearly all actives have a fitted effect of over 55% in size
# Method in brief: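 Cytotoxicity counter screen in PPARg-bla HEK293H cells, same wells as reporter assay. Compounds plus 50 nM rosiglitazone (final) for 17 h at 37 C, then viability read by CellTiter-Glo luminescence.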
# [19] = qHTS assay for small molecule agonists of the antioxidant response element (ARE) signaling pathway - cell viability counter screen (AID 743203; calls by dose curve; also: nearly all actives have a fitted effect of over 55% in size)
# Method in brief: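 ATP content via CellTiter-Glo luminescence served as the viability measure. Cells: ARE-bla HepG2, 2,000 per well. Exposure: 16 hrs, 37C/5% CO2.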
# Sequence of Aromatase (Homo sapiens) (P11511 whole entry, looked up): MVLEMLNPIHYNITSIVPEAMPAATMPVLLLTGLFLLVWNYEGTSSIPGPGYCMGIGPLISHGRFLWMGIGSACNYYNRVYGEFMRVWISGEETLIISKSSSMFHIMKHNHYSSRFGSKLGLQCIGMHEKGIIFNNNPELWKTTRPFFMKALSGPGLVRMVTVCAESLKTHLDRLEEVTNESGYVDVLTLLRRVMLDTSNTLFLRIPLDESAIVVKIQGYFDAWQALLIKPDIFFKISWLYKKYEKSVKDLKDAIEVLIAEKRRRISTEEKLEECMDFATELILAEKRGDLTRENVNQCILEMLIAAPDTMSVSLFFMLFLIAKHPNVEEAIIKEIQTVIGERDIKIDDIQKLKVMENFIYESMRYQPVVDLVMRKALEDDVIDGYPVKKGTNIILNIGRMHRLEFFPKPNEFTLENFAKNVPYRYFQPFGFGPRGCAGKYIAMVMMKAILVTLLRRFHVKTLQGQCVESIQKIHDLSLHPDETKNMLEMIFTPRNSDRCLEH
# Sequence of Aryl hydrocarbon receptor (Homo sapiens) (P35869 whole entry, looked up): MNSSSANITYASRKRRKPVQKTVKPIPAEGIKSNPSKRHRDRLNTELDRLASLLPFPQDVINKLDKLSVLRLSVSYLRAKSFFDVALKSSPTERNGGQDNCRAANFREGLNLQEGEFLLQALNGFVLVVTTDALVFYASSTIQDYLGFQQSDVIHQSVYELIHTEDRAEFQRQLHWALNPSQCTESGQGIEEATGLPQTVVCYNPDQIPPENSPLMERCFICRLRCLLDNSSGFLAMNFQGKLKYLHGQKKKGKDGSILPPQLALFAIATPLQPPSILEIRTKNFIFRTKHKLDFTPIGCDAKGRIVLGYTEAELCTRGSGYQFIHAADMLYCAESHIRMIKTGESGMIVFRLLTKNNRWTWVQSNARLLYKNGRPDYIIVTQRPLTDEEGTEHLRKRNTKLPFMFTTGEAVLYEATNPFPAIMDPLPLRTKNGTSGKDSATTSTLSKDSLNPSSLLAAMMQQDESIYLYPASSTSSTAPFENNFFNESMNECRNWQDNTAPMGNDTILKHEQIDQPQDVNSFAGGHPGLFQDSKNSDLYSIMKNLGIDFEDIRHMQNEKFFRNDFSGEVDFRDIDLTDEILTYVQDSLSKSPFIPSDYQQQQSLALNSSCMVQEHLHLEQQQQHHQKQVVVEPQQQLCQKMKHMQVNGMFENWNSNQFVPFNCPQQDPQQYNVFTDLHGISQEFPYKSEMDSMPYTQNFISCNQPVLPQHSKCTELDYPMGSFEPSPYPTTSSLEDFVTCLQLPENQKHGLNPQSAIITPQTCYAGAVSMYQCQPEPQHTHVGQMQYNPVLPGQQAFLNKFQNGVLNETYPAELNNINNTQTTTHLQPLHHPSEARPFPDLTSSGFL
# Sequence of Peroxisome proliferator-activated receptor gamma (Homo sapiens) (P37231 whole entry, looked up): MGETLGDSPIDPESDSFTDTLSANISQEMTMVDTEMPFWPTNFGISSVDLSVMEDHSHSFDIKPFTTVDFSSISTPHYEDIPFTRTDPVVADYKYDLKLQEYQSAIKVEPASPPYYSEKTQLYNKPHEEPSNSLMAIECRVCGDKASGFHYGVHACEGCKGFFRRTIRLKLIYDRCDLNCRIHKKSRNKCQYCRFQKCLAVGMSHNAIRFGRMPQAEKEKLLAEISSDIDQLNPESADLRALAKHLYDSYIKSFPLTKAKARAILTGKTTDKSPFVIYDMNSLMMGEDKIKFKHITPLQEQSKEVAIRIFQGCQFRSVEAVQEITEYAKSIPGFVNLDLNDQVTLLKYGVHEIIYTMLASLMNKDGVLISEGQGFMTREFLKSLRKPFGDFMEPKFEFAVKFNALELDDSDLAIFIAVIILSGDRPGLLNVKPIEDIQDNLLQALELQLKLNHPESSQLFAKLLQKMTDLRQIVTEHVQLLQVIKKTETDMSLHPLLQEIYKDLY
# Sequence of Estrogen receptor (Homo sapiens) (P03372 whole entry, looked up): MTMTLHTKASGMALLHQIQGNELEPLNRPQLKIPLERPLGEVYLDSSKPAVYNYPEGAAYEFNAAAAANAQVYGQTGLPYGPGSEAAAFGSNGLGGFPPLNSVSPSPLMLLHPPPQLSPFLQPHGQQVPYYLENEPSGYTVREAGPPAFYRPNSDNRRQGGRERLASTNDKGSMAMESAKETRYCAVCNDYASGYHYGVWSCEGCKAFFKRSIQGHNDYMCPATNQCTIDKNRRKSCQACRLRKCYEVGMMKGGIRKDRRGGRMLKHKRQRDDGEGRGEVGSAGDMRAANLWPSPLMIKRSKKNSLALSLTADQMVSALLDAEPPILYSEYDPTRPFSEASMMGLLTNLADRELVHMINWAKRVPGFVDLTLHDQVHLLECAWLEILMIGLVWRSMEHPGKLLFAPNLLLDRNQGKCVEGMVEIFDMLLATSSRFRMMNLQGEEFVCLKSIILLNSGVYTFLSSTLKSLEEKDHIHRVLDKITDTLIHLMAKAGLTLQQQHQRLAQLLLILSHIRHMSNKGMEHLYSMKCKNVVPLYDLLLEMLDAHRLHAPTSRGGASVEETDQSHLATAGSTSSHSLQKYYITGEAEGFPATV
Compound,Potency [1],Potency [2],Potency [3],outcome [4],Potency [5],Potency [6],outcome [7],outcome [8],Potency [9],outcome [10],Potency [11],Potency [12],Potency [13],Potency (Aromatase (Homo sapiens)),Potency [14],Potency [15],outcome [16],outcome [17],Potency [18],outcome [19]
CC(O)CN(CCCN(C)C)CCCN(C)C (stereo not given),inactive,inactive,inactive,inactive,inactive,inactive,inactive,inactive,–,–,–,–,–,–,–,–,–,–,–,–
CC(C)(C)OC(=O)N1C[C@@H](F)C[C@H]1C(=O)O,inactive,–,inactive,inactive,–,inactive,inactive,inactive,inactive,inactive,inactive,inactive,inactive,inactive,inactive,inactive,inactive,inactive,inactive,inactive
OC1OC[C@@H](O)[C@H](O)[C@H]1O (stereo not given in full),inactive,inactive,inactive,inactive,inactive,–,inactive,inactive,–,–,–,–,–,inactive,inactive,inactive,inactive,inactive,inactive,inactive
COC(C(=O)O)c1ccccc1 (stereo not given),inactive,inactive,inactive,inactive,inactive,–,inactive,inactive,–,–,–,–,–,inactive,inactive,inactive,inactive,inactive,inactive,inactive
Cc1nc(-c2ccc(OCC(C)C)c(C#N)c2)sc1C(=O)O,inactive,13.3 µM (active),inactive,inactive,inactive,–,inactive,inactive,–,–,inactive,–,–,inactive,inactive,0.0298 µM (active),inactive,–,inactive,inactive
N#CCN(CC#N)CCN(CC#N)CC#N,inactive,inactive,inactive,inactive,inactive,inactive,inactive,inactive,–,inactive,–,–,–,–,–,–,–,–,inactive,inactive
NC(=O)c1ncn([C@@H]2O[C@H](CO)[C@@H](O)[C@H]2O)c1N,inactive,–,inactive,inactive,inactive,inactive,inactive,inactive,inactive,inactive,inactive,inactive,inactive,inactive,inactive,inactive,inactive,inactive,inactive,inactive
c1ccc(SCCSc2ccccc2)cc1,inactive,inactive,inactive,inactive,inactive,inactive,inactive,inactive,–,–,–,–,–,inactive,inactive,–,inactive,–,inactive,inactive
Cc1ccc(N)cc1[N+](=O)[O-],inactive,inactive,inactive,inactive,inactive,–,inactive,inactive,–,inactive,–,–,–,–,inactive,–,–,inactive,inactive,inactive
O=C1C(CCS(=O)c2ccccc2)C(=O)N(c2ccccc2)N1c1ccccc1 (stereo not given),inactive,–,inactive,inactive,inactive,inactive,inactive,inactive,inactive,inactive,inactive,inactive,inactive,inactive,inactive,inactive,inactive,–,inactive,inactive
CN(C)C(=O)C(CCN1CCC(O)(c2ccc(Cl)cc2)CC1)(c1ccccc1)c1ccccc1,8.41 µM (active),8.41 µM (active),–,–,–,–,inactive,inactive,–,–,inactive,–,–,26.6 µM (active),–,inactive,–,–,–,–
NC(N)=NS(=O)(=O)c1ccc(N)cc1,inactive,–,inactive,inactive,inactive,–,inactive,inactive,inactive,inactive,inactive,inactive,inactive,inactive,inactive,inactive,inactive,inactive,inactive,inactive
COC(=O)C1=C(C)NC(C)=C(C(=O)OCC(C)=O)C1c1ccccc1[N+](=O)[O-] (stereo not given),8.41 µM (active),7.5 µM (active),–,–,29.8 µM (active),inactive,inactive,inactive,–,inactive,inactive,inactive,–,26.6 µM (active),26.6 µM (active),8.41 µM (active),inactive,inactive,inactive,inactive
COc1cccc(Br)c1,inactive,–,inactive,inactive,–,inactive,inactive,inactive,inactive,inactive,inactive,inactive,inactive,inactive,inactive,inactive,inactive,–,inactive,inactive
CC(C)CCCC(C)CCCC(C)CCCCC(C)CCCC(C)CCCC(C)C (stereo not given),inactive,inactive,inactive,inactive,inactive,inactive,inactive,inactive,–,inactive,–,–,–,inactive,inactive,–,–,–,inactive,inactive
COC(=O)c1ccc(C(=O)OC)c(C(=O)OC)c1,inactive,–,inactive,inactive,inactive,inactive,inactive,inactive,inactive,inactive,inactive,inactive,inactive,inactive,inactive,inactive,inactive,inactive,inactive,inactive
O=C(O)c1ccc[n+]([O-])c1,inactive,–,inactive,inactive,inactive,–,inactive,inactive,inactive,inactive,inactive,inactive,inactive,inactive,inactive,inactive,inactive,inactive,inactive,inactive
CCCCC=O,inactive,inactive,inactive,inactive,inactive,inactive,inactive,inactive,–,inactive,–,–,–,–,–,–,–,–,inactive,inactive
Cn1cnc2c(=O)[nH]c(N)nc21,inactive,inactive,inactive,inactive,inactive,inactive,inactive,inactive,–,–,–,–,–,inactive,inactive,inactive,inactive,–,inactive,inactive
CCCCC1CCCCC(=O)O1 (stereo not given),inactive,inactive,–,inactive,inactive,–,inactive,–,inactive,inactive,inactive,inactive,–,inactive,inactive,inactive,–,inactive,inactive,inactive
C=C(C)C(=O)NCCCN(C)C,inactive,inactive,–,inactive,inactive,inactive,inactive,inactive,–,inactive,–,–,–,inactive,inactive,inactive,inactive,inactive,inactive,inactive
CCC(C)OC(=O)N1CCCCC1CCO (stereo not given),inactive,–,inactive,inactive,inactive,–,inactive,inactive,–,inactive,–,–,–,inactive,inactive,inactive,inactive,–,inactive,inactive
C#CC(C)(O)CC(C)C (stereo not given),inactive,–,inactive,inactive,inactive,–,inactive,inactive,–,inactive,–,–,–,inactive,inactive,inactive,inactive,inactive,inactive,inactive
COc1cccc(OC)c1,inactive,–,inactive,inactive,–,inactive,inactive,inactive,–,inactive,–,–,–,inactive,inactive,inactive,inactive,inactive,inactive,inactive
N#CCc1ccccc1[N+](=O)[O-],inactive,–,inactive,inactive,inactive,inactive,inactive,inactive,–,inactive,–,–,–,inactive,inactive,–,inactive,inactive,inactive,inactive
O=C(O)/C=C/c1ccc(Cn2ccnc2)cc1,inactive,–,–,inactive,inactive,inactive,inactive,inactive,–,inactive,–,–,–,inactive,inactive,inactive,inactive,–,inactive,inactive
CCCCCOC(=O)Nc1nc(=O)n([C@@H]2O[C@H](C)[C@@H](O)[C@H]2O)cc1F,inactive,–,inactive,inactive,inactive,–,inactive,inactive,inactive,inactive,inactive,inactive,–,inactive,inactive,inactive,inactive,inactive,inactive,inactive
C=CCSCC1Nc2cc(Cl)c(S(N)(=O)=O)cc2S(=O)(=O)N1 (stereo not given),inactive,–,inactive,inactive,–,–,inactive,inactive,–,inactive,–,–,–,inactive,inactive,inactive,inactive,inactive,inactive,inactive
CC(C)=CC(=O)O,inactive,–,inactive,inactive,inactive,inactive,inactive,inactive,inactive,inactive,inactive,54.5 µM (active),inactive,inactive,inactive,–,inactive,inactive,inactive,inactive
